The results in this text go back to PubChem BioAssay (EPA / NIEHS).

Assay [1] in a line: ATG_TAL_CIS: Attagene CIS-FACTORIAL HepG2 Assay for human TAL Basal Promoter (AID 2282966; active = hit-call score of the fitted dose curve at least 0.9, where 1 is the maximum; inactive = score below 0.9;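 also: background control endpoint measuring basal TAL promoter reporter mRNA not a specific factor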). Particulars: HepG2 Attagene cis-factorial TAL promoter reporter; actives raise or lower the signal. The gist of the method: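 Basal-promoter background-control endpoint from a multiplexed HepG2 reporter panel. Cells were exposed 24 h, then reporter mRNA was read by RT-PCR/CE fluorescence and fitted in both directions relative to DMSO.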

Assay [2] in a line: ATG_TGFb_CIS: Attagene CIS-FACTORIAL HepG2 Assay for human Transforming Growth Factor (TGF) (AID 2282967; active = hit-call score of the fitted dose curve at least 0.9, where 1 is the maximum; inactive = score below 0.9). Particulars: HepG2 Attagene CIS TGFb reporter, mRNA transcription; actives raise or lower the signal. An outline of the steps: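 Cells were dosed for 24 hours, after which total RNA was reverse-transcribed and reporter sequences amplified, labeled and sized by capillary electrophoresis. Activity was fitted in both directions against DMSO.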

Assay [3] addresses Estrogen receptor (Homo sapiens) (UniProt P03372). In words: ATG_ERa_TRANS: Attagene TRANS-FACTORIAL HepG2 Assay for human Estrogen Receptor alpha (ERa) (AID 2282970). To be noted: HepG2 Attagene TRANS ERa GAL4 reporter, mRNA. An outline of the steps:
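Gal4-fusion ERa transactivation, measured as reporter transcript level in transiently transfected HepG2 cells. Exposure 24 h; RT-PCR plus capillary electrophoresis with fluorescence detection.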

Assay [4] has as its target X-box-binding protein 1 (Homo sapiens) (UniProt P17861). Briefly: ATG_Xbp1_CIS: Attagene CIS-FACTORIAL HepG2 Assay for human X-box Binding Protein 1 (XBP1) (AID 2282972; active = hit-call score of the fitted dose curve at least 0.9, where 1 is the maximum; inactive = score below 0.9). To be noted: HepG2 XBP1 cis-element reporter, Attagene multiplex; actives raise or lower the signal. The gist of the method:
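Read-out: fluorescent reporter mRNA fragments resolved by capillary electrophoresis after RT-PCR. Human HepG2 liver cells carried transfected cis-promoter reporter units and were exposed to chemicals for 24 hours. Gain or loss of signal fitted relative to DMSO baseline.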

Assay [5] is described as follows: ATG_Hpa5_TRANS: Attagene TRANS-FACTORIAL HepG2 Assay for human GAL4-Hpa5 Hepatocyte Transcription Factor Basal Promoter (AID 2282975).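 Also: hits are increases in reporter mRNA over DMSO baseline.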 To be noted: HepG2 Attagene GAL4-Hpa5 transcription reporter. An outline of the steps:
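Gain-of-signal versus DMSO is fitted for reporter mRNA quantified by RT-PCR and capillary electrophoresis after 24 h exposure. This endpoint is an internal background marker in transiently transfected HepG2 cells carrying GAL4-UAS reporter units.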

Assay [6] concerns the target Oxysterols receptor LXR-beta (Homo sapiens) (UniProt P55055). Briefly: ATG_LXRb_TRANS: Attagene TRANS-FACTORIAL HepG2 Assay for human Liver X Receptor beta (LXRb) (AID 2282981). To be noted: HepG2 Attagene TRANS GAL4-LXRb reporter, mRNA. The gist of the method:
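After 24 h chemical treatment of transfected HepG2 cells carrying exogenous NR-Gal4 chimeras, reporter mRNA was quantified by fluorescent RT-PCR and capillary electrophoresis; activity taken as increase over DMSO controls.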

A short description of assay [7]: ATG_M_06_TRANS: Attagene TRANS-FACTORIAL HepG2 Assay for M06 Transcription Factor (Internal Marker) (AID 2282983). Particulars: HepG2 Attagene TRANS M06 internal marker reporter. An outline of the steps: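 mRNA levels of a reporter transcript, quantified as FAM fluorescence on capillary electrophoresis, served as readout. HepG2 cells expressing exogenous GAL4-chimera reporter constructs were exposed for 24 h. Gain of signal over DMSO was evaluated.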

Assay [8] has as its target Transcriptional activator Myb (Homo sapiens) (UniProt P10242). Briefly: ATG_Myb_CIS: Attagene CIS-FACTORIAL HepG2 Assay for human Myeloblastosis (Myb) Proto-Oncogene Transcription Factor (AID 2282986; active = hit-call score of the fitted dose curve at least 0.9, where 1 is the maximum; inactive = score below 0.9). Particulars: HepG2 Attagene CIS-FACTORIAL Myb reporter transcription; actives raise or lower the signal. An outline of the steps:
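Reporter transcript levels, quantified by fluorescent RT-PCR and capillary electrophoresis, serve as the read-out. Transfected HepG2 cells carrying cis-promoter reporter units are dosed for 24 hours, and curves are fitted bidirectionally against DMSO controls.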

In assay [9] the target is Steroid hormone receptor ERR1 (Homo sapiens) (UniProt P11474). In words: ATG_ERRa_TRANS: Attagene TRANS-FACTORIAL HepG2 Assay for human Estrogen-Related Receptor alpha (ERRa) (AID 2282971). Particulars: HepG2 Attagene TRANS reporter, ERRa transactivation. An outline of the steps:
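HepG2 cells transiently transfected with GAL4-UAS reporter units and chimeric NR-Gal4 constructs; after 24 hour compound incubation, reporter mRNA quantified by RT-PCR, fluorescent labelling and capillary electrophoresis, gain of signal versus DMSO.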

Assay [10] is described as follows: ATG_M_19_TRANS: Attagene TRANS-FACTORIAL HepG2 Assay for M19 Transcription Factor (Internal Marker) (AID 2282974). To be noted: HepG2 Attagene TRANS-FACTORIAL M19 internal marker reporter. The gist of the method:
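Fluorescence of 6-FAM-labelled reporter cDNA fragments, separated by capillary electrophoresis, served as the readout. These derived from HepG2 cells carrying transfected GAL4-UAS reporter units after 24 h dosing, with DMSO as negative control.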

For assay [11], the target named is Estrogen-related receptor gamma (Homo sapiens) (UniProt P62508). In words: ATG_ERRg_TRANS: Attagene TRANS-FACTORIAL HepG2 Assay for human Estrogen-Related Receptor gamma (ERRg) (AID 2282977).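 Also: hits increase reporter signal over DMSO so potencies reflect activators.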 Particulars: HepG2 Attagene TRANS reporter, ERRg transactivation. The gist of the method:
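Exogenous NR-Gal4 chimera activity measured as reporter transcript induction after 24 h in transiently transfected HepG2 cells. RNA reverse-transcribed, PCR-amplified, 6-FAM-labelled and resolved by capillary electrophoresis; increase over DMSO baseline.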

In assay [12] the target is Glucocorticoid receptor (Homo sapiens) (UniProt P04150). In words: ATG_GR_TRANS: Attagene TRANS-FACTORIAL HepG2 Assay for human Glucocorticoid Receptor (GR) (AID 2282978).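 Also: activators score as hits since higher reporter transcript over DMSO is fitted.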 Particulars: HepG2 Attagene TRANS GR reporter, mRNA transcription. The gist of the method:
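Fluorescent capillary-electrophoresis quantitation of reporter mRNA is the readout, taken 24 h after dosing human HepG2 cells carrying transiently transfected GAL4-UAS reporter units activated by chimeric NR-GAL4 fusions; activity scored as induction over DMSO.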

The target in assay [13] is Nuclear receptor subfamily 4 group A member 2 (Homo sapiens) (UniProt P43354). Briefly: ATG_NURR1_TRANS: Attagene TRANS-FACTORIAL HepG2 Assay for human Nuclear Receptor Related Protein 1 (NURR1) (AID 2282985). To be noted: HepG2 Attagene TRANS reporter, mRNA readout. The gist of the method: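 Reporter transcript induction, measured by RT-PCR with fluorescent labelling, HpaI digestion and capillary electrophoresis, after 24 hr dosing of human HepG2 cells transiently expressing an exogenous NR-Gal4 fusion with GAL4-UAS-driven reporters; DMSO as baseline.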
Chain of Nuclear receptor subfamily 4 group A member 2 (Homo sapiens) (P43354 whole entry, looked up, the tested form may be a part): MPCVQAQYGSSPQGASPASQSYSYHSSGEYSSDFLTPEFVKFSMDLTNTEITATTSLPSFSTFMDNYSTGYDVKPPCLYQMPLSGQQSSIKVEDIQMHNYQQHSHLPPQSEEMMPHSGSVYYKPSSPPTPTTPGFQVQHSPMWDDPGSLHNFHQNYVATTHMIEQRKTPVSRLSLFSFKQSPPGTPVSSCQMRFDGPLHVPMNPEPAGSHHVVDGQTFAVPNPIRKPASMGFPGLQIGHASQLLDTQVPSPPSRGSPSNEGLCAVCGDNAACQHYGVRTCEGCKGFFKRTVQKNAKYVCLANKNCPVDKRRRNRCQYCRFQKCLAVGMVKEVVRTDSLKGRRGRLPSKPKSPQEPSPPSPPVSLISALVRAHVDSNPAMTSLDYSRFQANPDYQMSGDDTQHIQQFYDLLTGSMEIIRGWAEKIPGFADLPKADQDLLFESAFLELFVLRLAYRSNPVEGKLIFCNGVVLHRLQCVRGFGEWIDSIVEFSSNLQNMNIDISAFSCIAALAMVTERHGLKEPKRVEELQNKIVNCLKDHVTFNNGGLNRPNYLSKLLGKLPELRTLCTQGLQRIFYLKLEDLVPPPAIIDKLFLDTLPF

Assay [14] deals with Androgen receptor (Homo sapiens) (UniProt P10275). Briefly: ATG_AR_TRANS: Attagene TRANS-FACTORIAL HepG2 Assay for human Androgen Receptor (AR) (AID 2282973). To be noted: HepG2 Attagene TRANS-FACTORIAL AR reporter transcription. An outline of the steps:
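HepG2 cells transiently transfected with AR-Gal4 chimera and GAL4-UAS reporter units; chemical exposure 24 h. Reporter mRNA quantified by RT-PCR with fluorescent labelling and capillary electrophoresis; gain-of-signal fitted against DMSO.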

The nature of assay [15]: ATG_GAL4_TRANS: Attagene TRANS-FACTORIAL HepG2 Assay for GAL4 (Internal Marker) (AID 2282976). Particulars: HepG2 Attagene TRANS GAL4 internal marker reporter. The gist of the method: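 Background-control readout: GAL4-UAS reporter transcript in transiently transfected HepG2 cells after 24 h compound exposure. Measured by RT-PCR, 6-FAM primer extension, HpaI digest and capillary electrophoresis; gain-of-signal fit versus DMSO.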

Assay [16] concerns the target Bile acid receptor (Homo sapiens) (UniProt Q96RI1). Briefly: ATG_FXR_TRANS: Attagene TRANS-FACTORIAL HepG2 Assay for Farnesoid X Receptor (FXR) (AID 2282979).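 Also: hits raise reporter mRNA above DMSO so AC50 marks FXR activation.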 Particulars: HepG2 Attagene TRANS FXR-GAL4 reporter transcription. An outline of the steps: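 HepG2 cells were transiently transfected with GAL4-UAS reporters driven by chimeric NR-Gal4 proteins and dosed for 24 h. Reporter mRNA was quantified by RT-PCR, fluorescent labelling, HpaI digestion and capillary electrophoresis, with gain of signal scored versus DMSO.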

The nature of assay [17]: ATG_M_32_TRANS: Attagene TRANS-FACTORIAL HepG2 Assay for M32 Transcription Factor (Internal Marker) (AID 2282984). To be noted: HepG2 Attagene TRANS M32 internal marker reporter. An outline of the steps: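 Internal background reporter in transfected HepG2: after 24 h chemical exposure, RNA reverse-transcribed, reporter cDNA amplified, fluorescently labelled and HpaI-cut, then sized by capillary electrophoresis. Gain of signal fitted against DMSO control.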

In assay [18] the target is Nuclear receptor subfamily 1 group I member 3 (Homo sapiens) (UniProt Q14994). In words: ATG_CAR_TRANS: Attagene TRANS-FACTORIAL HepG2 Assay for human Constitutive Androstane Receptor (CAR) (AID 2282969).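 Also: activators raise reporter mRNA above DMSO so AC50 marks induction.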 Particulars: HepG2 Attagene TRANS-FACTORIAL CAR reporter. An outline of the steps: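 Signal is reporter mRNA induction relative to DMSO, measured 24 h after dosing by RT-PCR with fluorescent primer extension and capillary electrophoresis. Human HepG2 liver cells carried transiently transfected chimeric NR-Gal4/GAL4-UAS reporter constructs.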
Chain of Nuclear receptor subfamily 1 group I member 3 (Homo sapiens) (Q14994 whole entry, looked up, the tested form may be a part): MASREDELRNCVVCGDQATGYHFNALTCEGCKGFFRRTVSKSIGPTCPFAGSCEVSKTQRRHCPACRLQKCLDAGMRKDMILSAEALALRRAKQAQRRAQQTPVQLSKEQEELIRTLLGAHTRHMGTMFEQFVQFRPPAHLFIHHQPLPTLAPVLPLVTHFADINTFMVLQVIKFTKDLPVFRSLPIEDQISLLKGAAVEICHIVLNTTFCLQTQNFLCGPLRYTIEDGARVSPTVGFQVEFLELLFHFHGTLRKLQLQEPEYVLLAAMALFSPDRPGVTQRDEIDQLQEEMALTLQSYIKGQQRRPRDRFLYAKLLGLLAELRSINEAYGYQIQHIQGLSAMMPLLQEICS

In assay [19] the target is Hepatocyte nuclear factor 4-alpha (Homo sapiens) (UniProt P41235). In words: ATG_HNF4a_TRANS: Attagene TRANS-FACTORIAL HepG2 Assay for human Hepatocyte Nuclear Factor 4 alpha (HNF4a) (AID 2282982). To be noted: HepG2 HNF4a transactivation reporter, mRNA readout. An outline of the steps:
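Activity of an exogenous HNF4a–Gal4 fusion scored as induced GAL4-UAS reporter transcripts after 24 h chemical exposure of transfected human HepG2 cells. Read-out via RT-PCR with 6-FAM labelling and capillary electrophoresis; rise over DMSO baseline.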

“And” between values parts separate entries of the source, which are not always exact repeats. Identical values can stand only once. Inconclusive results are not listed. The source made the active and inactive calls. The calls were made as follows, unless noted: active = hit-call score of the fitted dose curve at least 0.9, where 1 is the maximum; inconclusive = response in the unintended direction; inactive = score below 0.9.

Chain of Glucocorticoid receptor (Homo sapiens) (P04150 whole entry, looked up, the tested form may be a part): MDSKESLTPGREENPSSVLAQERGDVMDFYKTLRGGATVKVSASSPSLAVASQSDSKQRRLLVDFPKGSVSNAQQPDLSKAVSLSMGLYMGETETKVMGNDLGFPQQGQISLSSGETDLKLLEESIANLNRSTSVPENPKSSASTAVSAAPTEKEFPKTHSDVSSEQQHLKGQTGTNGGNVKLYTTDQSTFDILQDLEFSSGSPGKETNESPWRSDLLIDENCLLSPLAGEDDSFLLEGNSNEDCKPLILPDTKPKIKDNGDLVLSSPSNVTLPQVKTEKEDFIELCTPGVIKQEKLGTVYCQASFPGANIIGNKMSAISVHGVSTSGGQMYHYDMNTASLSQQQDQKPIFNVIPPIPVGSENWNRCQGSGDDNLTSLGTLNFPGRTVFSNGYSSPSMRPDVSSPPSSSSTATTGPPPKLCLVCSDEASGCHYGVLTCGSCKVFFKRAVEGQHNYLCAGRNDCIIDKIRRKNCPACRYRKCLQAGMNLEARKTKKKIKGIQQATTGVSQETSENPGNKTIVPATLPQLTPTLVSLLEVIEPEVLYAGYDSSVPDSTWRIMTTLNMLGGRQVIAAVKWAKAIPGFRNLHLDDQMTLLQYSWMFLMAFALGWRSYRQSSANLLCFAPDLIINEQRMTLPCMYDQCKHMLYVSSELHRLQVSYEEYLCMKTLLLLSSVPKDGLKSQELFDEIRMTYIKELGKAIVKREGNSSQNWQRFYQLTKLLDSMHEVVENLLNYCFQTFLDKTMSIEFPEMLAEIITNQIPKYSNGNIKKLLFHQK
Chain of Hepatocyte nuclear factor 4-alpha (Homo sapiens) (P41235 whole entry, looked up, the tested form may be a part): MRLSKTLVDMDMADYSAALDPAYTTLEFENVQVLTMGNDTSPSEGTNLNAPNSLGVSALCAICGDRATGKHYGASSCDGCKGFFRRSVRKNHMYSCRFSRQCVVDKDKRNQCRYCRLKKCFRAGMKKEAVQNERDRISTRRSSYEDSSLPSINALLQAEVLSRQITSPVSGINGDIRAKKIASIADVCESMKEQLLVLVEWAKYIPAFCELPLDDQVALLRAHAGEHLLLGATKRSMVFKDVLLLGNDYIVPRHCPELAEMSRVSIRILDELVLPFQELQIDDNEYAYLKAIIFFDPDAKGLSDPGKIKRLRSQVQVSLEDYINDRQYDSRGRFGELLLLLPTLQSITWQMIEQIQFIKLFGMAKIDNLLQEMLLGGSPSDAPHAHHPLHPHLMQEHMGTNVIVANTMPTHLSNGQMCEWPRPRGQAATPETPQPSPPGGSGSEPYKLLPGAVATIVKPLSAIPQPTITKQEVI
Chain of Oxysterols receptor LXR-beta (Homo sapiens) (P55055 whole entry, looked up, the tested form may be a part): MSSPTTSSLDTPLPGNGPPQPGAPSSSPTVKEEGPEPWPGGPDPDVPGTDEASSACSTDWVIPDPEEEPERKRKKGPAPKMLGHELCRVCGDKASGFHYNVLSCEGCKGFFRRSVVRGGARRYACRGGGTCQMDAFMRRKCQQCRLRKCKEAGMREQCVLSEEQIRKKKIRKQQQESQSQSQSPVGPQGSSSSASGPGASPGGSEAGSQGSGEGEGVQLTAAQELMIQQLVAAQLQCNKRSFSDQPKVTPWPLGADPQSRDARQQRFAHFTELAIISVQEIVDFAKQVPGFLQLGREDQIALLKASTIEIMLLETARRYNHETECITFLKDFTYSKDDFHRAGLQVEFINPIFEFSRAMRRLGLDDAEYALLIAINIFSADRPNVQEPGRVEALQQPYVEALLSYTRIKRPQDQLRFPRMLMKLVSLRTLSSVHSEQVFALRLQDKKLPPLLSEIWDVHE
Chain of Transcriptional activator Myb (Homo sapiens) (P10242 whole entry, looked up): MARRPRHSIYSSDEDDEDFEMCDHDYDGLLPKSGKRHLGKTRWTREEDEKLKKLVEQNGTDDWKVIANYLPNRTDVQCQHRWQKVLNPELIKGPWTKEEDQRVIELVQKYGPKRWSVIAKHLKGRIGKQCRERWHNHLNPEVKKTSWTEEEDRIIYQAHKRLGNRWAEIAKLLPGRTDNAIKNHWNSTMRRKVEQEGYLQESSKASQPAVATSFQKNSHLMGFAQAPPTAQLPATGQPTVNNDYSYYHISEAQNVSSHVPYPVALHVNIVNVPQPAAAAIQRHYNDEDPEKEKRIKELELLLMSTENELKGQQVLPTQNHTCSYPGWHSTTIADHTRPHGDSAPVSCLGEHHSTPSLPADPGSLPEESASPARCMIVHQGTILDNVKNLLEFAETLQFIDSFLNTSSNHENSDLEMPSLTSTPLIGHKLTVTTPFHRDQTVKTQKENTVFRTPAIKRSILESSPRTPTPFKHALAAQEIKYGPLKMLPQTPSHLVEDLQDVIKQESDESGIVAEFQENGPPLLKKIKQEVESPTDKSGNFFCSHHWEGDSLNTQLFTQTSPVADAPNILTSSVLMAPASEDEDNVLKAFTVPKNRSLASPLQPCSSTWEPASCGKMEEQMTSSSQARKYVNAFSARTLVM
Chain of X-box-binding protein 1 (Homo sapiens) (P17861 whole entry, looked up, the tested form may be a part): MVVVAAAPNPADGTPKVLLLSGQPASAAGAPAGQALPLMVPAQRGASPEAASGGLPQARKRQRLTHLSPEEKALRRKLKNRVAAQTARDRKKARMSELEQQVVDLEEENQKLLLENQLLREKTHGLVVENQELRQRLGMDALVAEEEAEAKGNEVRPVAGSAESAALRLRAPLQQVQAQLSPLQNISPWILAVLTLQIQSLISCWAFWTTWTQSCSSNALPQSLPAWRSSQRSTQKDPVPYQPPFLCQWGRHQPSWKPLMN
Chain of Androgen receptor (Homo sapiens) (P10275 whole entry, looked up, the tested form may be a part): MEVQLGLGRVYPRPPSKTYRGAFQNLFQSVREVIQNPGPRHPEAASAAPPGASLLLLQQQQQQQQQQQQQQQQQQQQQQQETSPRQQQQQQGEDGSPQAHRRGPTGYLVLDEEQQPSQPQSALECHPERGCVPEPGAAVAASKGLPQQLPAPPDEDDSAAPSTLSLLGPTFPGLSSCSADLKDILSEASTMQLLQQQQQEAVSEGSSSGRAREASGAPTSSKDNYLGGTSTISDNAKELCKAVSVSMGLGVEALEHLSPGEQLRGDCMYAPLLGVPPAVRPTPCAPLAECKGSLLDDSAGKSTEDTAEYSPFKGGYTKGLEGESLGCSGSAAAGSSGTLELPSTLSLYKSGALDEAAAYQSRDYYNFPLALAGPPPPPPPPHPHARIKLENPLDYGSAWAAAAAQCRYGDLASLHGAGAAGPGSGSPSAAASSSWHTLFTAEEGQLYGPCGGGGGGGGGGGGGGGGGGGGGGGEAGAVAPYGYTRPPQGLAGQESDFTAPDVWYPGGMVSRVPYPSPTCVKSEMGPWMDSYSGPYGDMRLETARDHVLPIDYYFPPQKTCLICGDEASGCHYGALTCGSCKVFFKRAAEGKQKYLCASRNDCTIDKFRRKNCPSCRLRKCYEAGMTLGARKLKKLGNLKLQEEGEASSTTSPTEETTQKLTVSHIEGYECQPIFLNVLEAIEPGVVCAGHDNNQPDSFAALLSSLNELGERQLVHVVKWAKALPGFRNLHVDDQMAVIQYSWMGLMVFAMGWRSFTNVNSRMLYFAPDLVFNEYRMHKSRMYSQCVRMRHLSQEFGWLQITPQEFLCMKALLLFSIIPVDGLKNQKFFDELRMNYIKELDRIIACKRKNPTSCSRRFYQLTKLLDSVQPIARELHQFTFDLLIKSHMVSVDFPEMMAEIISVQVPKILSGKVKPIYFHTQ
Chain of Estrogen-related receptor gamma (Homo sapiens) (P62508 whole entry, looked up, the tested form may be a part): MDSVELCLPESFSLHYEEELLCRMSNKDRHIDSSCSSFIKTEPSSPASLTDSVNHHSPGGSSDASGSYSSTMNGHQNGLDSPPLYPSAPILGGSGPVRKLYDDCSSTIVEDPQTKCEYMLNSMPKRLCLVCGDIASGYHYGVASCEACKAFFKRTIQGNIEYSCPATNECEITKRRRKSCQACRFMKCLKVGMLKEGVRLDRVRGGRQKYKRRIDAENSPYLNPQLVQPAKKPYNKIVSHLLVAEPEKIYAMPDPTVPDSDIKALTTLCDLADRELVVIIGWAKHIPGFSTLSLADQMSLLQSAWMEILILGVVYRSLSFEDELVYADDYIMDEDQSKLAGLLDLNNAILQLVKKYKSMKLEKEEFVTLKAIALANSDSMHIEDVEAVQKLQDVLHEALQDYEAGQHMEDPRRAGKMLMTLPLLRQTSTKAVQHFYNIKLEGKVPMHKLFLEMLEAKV

As for `CN(C)c1nc(=O)n(C2CCCCC2)c(=O)n1C`, the outcome in assay [1], in assay [2], in assay [3], in [4], in assay [5] and in assay [6] was inactive. Besides, the outcome in assay [7] and in assay [8] was inactive.

With `ClC1=C(Cl)[C@]2(Cl)[C@@H]3[C@H]4C[C@H]([C@@H]5O[C@H]45)[C@@H]3[C@@]1(Cl)C2(Cl)Cl`, the outcome in [1], in assay [2], in [9], in [4], in assay [10] and in assay [11] was inactive. Besides, the result in [12], in [13] and in [8] was inactive.

Take `C=CC(=O)NCNC(=O)C=C`: the call in assay [1], in [2], in assay [4], in assay [14], in assay [6] and in assay [7] was inactive. Further, the molecule was classed as inactive in [13] and in assay [8].

Turning to `c1ccc(-c2ccccc2)cc1`, the call in assay [1], in [2], in assay [4], in assay [14], in assay [10] and in assay [15] was inactive. The call in [12], in [16], in assay [17], in [13] and in assay [8] was inactive.

Regarding `Nn1cnnc1`, the call in assay [1], in assay [2], in assay [4], in assay [12], in assay [6] and in [7] was inactive. In addition, the result in assay [8] was inactive.

The term AC50 denotes the concentration at which the activity in the assay is half-maximal. Regarding `CO/C=C(/C(=O)OC)c1ccccc1COc1cccc(C(F)(F)F)n1`, the call in [1], in assay [2], in [18], in assay [10], in assay [16] and in assay [8] was inactive. Also, the AC50 in assay [4] was 7.76 µM (active); in assay [13], 29.3 µM (active).

In the case of `Cc1ccccc1CO[C@@H]1C[C@@]2(C(C)C)CC[C@]1(C)O2`, the result in [1], in assay [2], in [18], in assay [4], in assay [6] and in assay [7] was inactive. Further, the call in assay [13] and in [8] was inactive.

With `O=S(=O)(O)C(F)(F)C(F)(F)C(F)(F)C(F)(F)F`, the molecule was classed as inactive in assay [1], in assay [2], in assay [4], in assay [10], in assay [15] and in assay [11]. The outcome in assay [12], in assay [6], in assay [19], in assay [7], in assay [13] and in [8] was inactive.

On to `CCOP(=S)(OCC)SCSC(C)(C)C`, for which the molecule was classed as inactive in assay [1], in assay [2], in [18], in assay [4], in assay [10] and in assay [19]. Also, the outcome in assay [7], in assay [13] and in assay [8] was inactive. Besides, the AC50 in assay [6] is 20.2 µM (active) and 27.7 µM (active).

Consider `CCCCCCOC(=O)c1ccccc1C(=O)OCCCCCC`, for which the outcome in [1], in assay [2], in assay [18], in assay [4], in assay [15] and in assay [12] was inactive. Further, the molecule was called inactive in assay [7], in assay [13] and in [8].
